An excerpt weighted towards active compounds, which were near 1.4% of everything screened.
CCT modulator – High-Throughput Screening for Modulators of Cytosolic Chaperonin Activity; purified chaperonin ATPase assay, HTRF ADP detection, 30 min; activity change, % (no concentration beside the values), hits read low; 360,000 tested, 0.3% active; AID 651819, 2012; in the data active = activity change below about -30%; also: % is scaled to controls: 0 for no effect and ±100 for the full control effect
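TRiC (40 or 20 nM final, by batch activity) in 30 mM Tris pH 7.4, 100 mM KCl, 5 mM MgCl2, 1 mM DTT was treated with compound at 76 uM single dose, then 10 uM ATP, 30 min at 37 °C. ADP was read by HTRF Transcreener.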
PINK1 modulator – A Quantitative High throughput Screen to Identify Chemical Modulators of PINK1 Expression. 410,000 tested, 0.2% active. Potency, µM (series often up to 76.6 µM), inactives show top-dose activation (PINK1 increase), actives largely listed as activators. PINK1 immunofluorescence, high-content cytometry, 24 h; active = well fitted activation curve with a large enough effect; inconclusive = small, poorly fitted or top-dose-only effect; cell line not stated here; also: potency is read from the fitted curve at half-maximal effect; % of control where 0% means no effect; nearly all actives have a fitted effect of over 65% in size
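Measures PINK1 amount and localization on or inside mitochondria by immunofluorescence. Stable cells get compounds at 5 concentrations for 24 hours before fixation and staining; CCCP controls included.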
p53 reactivator – qHTS assay for re-activators of p53 using a Luc reporter. Potency, µM (highest dose often 92.2 µM), without a hit: at the highest dose activity change, positive = activation, hits mostly activators. H1299 p53-A138V BP100-luciferase reporter, luminescence, 24 h. 320,000 tested, 0.063% active. AID 504706, 2011; also: potency is read from the fitted curve at half-maximal effect; % of control where 0% means no effect; nearly all actives have a fitted effect of over 45% in size
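p53-null H1299 cells stably carrying temperature-sensitive p53-A138V and a BP100-luciferase reporter were pinned with compounds (4-point, 1:5 series) and held 24 hrs at 37 deg C. Luminescence was read 10 min after detection reagent.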
ASM inhibitor – Inhibitors of Secretory Acid Sphingomyelinase (S-ASM): qHTS. 340,000 tested, 0.006% active. Potency, µM (highest dose often 57.5 µM), without a hit: top-dose activity change, negative = inhibition, usual class: inhibitors. Sphingomyelin phosphodiesterase (Homo sapiens), P17405. placental ASM, HMU-PC fluorogenic substrate, 60 min; also: potency is read from the fitted curve at half-maximal effect
Target sequence (P17405 47-631 limits assumed): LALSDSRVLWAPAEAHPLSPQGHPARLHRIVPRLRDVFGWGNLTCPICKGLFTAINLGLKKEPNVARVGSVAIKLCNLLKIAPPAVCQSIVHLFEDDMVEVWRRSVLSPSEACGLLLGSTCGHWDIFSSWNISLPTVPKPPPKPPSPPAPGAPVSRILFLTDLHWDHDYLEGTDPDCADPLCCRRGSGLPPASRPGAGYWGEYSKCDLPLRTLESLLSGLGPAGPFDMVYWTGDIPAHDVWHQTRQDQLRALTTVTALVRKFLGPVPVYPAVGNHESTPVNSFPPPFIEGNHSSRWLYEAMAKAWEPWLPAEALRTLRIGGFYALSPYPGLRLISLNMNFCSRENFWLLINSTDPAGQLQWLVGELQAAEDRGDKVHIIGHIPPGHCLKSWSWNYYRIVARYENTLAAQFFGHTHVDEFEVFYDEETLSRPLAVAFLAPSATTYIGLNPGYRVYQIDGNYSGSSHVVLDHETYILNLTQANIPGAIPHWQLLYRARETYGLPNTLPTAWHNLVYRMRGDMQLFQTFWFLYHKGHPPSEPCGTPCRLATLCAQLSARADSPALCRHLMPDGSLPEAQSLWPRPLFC
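qHTS format. ASM enzyme prepared from human placenta hydrolyses the fluorogenic substrate HMU-PC0 (9 uM final) over 60 min at 37 °C after a 10 min compound preincubation.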
ALOX12 inh – Primary qHTS assay for inhibitors of human arachidonate 12S-lipoxygenase (ALOX12): Round 2; Polyunsaturated fatty acid lipoxygenase ALOX12 (Homo sapiens), P18054; purified 12hLO, xylenol orange hydroperoxide absorbance; Potency, µM (series often up to 108 µM), for inactives: at the top dose activity change, negative = inhibition, hits mostly inhibitors; 580,000 tested, 1.1% active; AID 1671190, 2021; also: potency is read from the fitted curve at half-maximal effect; % is scaled to controls: 0 for no effect and ±100 for the full control effect
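Hydroperoxide product was detected by ferrous iron/xylenol orange as the 573 to 405 nm absorbance ratio. Arachidonic acid at 40 uM (final) was turned over for 30 min at room temperature by 150 nM human 12hLO, pH 7.0 Hepes buffer, after 15 min compound preincubation.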
MmCpn inh – Inhibitors of TCP-1 ring complex (TRiC) of Methanococcus maripaludis (MmCpn): qHTS | Potency, µM (doses to about 76.9 µM), for the others: at the highest dose activity, negative = inhibition, actives largely listed as inhibitors | Chaperonin Mm-Cpn (Methanococcus maripaludis) | 330,000 tested, 0.031% active | purified Mm-Cpn ATPase, ADP Transcreener TR-FRET | AID 504842, 2011; also: potency is read from the fitted curve at half-maximal effect; % is scaled to controls: 0 for no effect and ±100 for the full control effect; nearly all actives have a fitted effect of over 80% in size
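ATP (10 uM final) was added to archaeal chaperonin (25 nM final) after 10 min exposure to test compound at 37°C; after 30 min further incubation, ADP was detected by competitive TR-FRET.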
The depositor's hits bear a star; u = inconclusive; x = no result given; [ ] = remark or other dose. Unless noted, calls follow the shape of the dose curve; as a rule, active = well fitted curve in the direction sought with a large enough effect; inconclusive = small, poorly fitted or top-dose-only effect, or another doubt; inactive = no such curve, though single readings can be large; an effect the other way counts as inactive or inconclusive.

SMILES	CCT modulator	PINK1 modulator	p53 reactivator	ASM inhibitor	ALOX12 inh	MmCpn inh
O=C(COc1ccc(Cl)cc1Cl)NNC(=S)NCc1ccco1	-1	0%	3%	-4%	45µM*	1%
NC(=S)N/N=C/c1cccc(O)c1O	1	1%	11%	5%	u	-2%
CSC1=NSC2=NC(=O)/C(=C/c3coc4ccc(O)cc4c3=O)C(=N)N12	0	4%	5%	-8%	18µM*	0%
NS(=O)(=O)c1ccc(CNC(=O)c2cc(-c3ccccn3)nc3ccc(Cl)cc23)cc1	-55*	6%	3%	-1%	-25%	u
O=C(NCCCN1CCCC1)NCc1ccccc1	x	x	x	x	36%	x
Nn1c(SCC(=O)Nc2ccccc2)nnc1C1CCCCC1	-1	-1%	12%	-4%	-16%	-4%
CC(C)CSc1n[nH]c(=S)s1	1	1%	4%	3%	22µM*	0%
O=C(Cc1ccc(-c2csc(Nc3ccc(F)cc3)n2)s1)N1CCOCC1	x	x	x	x	32µM*	x
Cc1ccc(CN2CC(C(=O)Nc3ccc(C)c(S(=O)(=O)N4CCCCC4)c3)CC2=O)cc1 (configuration not stated)	-41*	7%	x	-9%	-13%	x
COC(=O)CC1c2cc(OC)c(OC)cc2CCN1Cc1nc(C)no1 (configuration not stated)	x	x	x	x	-26%	x
CC(=O)Nc1ccc2nnc(-c3ccc(C(=O)N4CCCCCC4)cc3)n2c1	x	x	x	x	32%	x
CCCOC(=O)C(C#N)c1nc2ccccc2nc1Cl (configuration not stated)	x	x	x	x	18µM*	x
Cc1ccc(C(=O)N2CCC3(CC2)NC(=O)N(c2cccc(F)c2)N3)s1	x	x	x	x	-70%	x
COCCn1c(COc2ccc(C(C)(C)c3ccccc3)cc2)n[nH]c1=S	x	x	x	x	16µM*	x
CCOc1ccc(-n2c(-c3ccccc3)c[n+]3c2CCC3)cc1	-1	-1%	-6%	-1%	-1%	0%
NC(=O)C1CCCN1S(=O)(=O)c1ccc(Br)s1 (configuration not stated)	x	x	x	x	-5%	x
Cc1cccc(-c2nc(=S)c3c(n2Cc2ccco2)CCCC3)c1	1	-5%[38.3 µM]	5%	-8%	-10%	-9%
O=C(CN1CCN(c2ccccc2F)CC1)c1ccc(O)c(O)c1	-3	1%	11%	5%	u	-3%
CCc1ccc2c(CN(C)CCOc3ccccc3F)cc(=O)oc2c1	x	x	x	x	-15%	x
O=C(CSC(=S)N1CCCC1)c1cc(Br)cc(Br)c1O	-4	1%	2%	2%	14µM*	4%
CN(C)CCCCOc1ccc(Br)cc1Cl	-59*	1%	-4%	0%	58%	-6%
Cc1cccn2c(Nc3ccc4c(c3)OCCO4)c(-c3ccc(Br)o3)nc12	x	-1%	x	x	u	x
O=C(Nc1ccccc1)Nc1cccc2nsnc12	-2	3%	8%	-2%	40µM*	-11%
CC(C)=C1C(=O)NN(c2ccc(F)c(Cl)c2)C1=O	-1	-5%[38.3 µM]	-16%	0%	10µM*	1%
CC(Sc1ccc2c(c1)OCCO2)C(=O)c1ccc(F)cc1 (configuration not stated)	x	x	x	x	-6%	x
SMILES	CCT modulator	PINK1 modulator	p53 reactivator	ASM inhibitor	ALOX12 inh	MmCpn inh
Clc1ccc(-c2nc3ccccn3c2Nc2ccc3c(c2)OCCO3)s1	x	3%	x	x	25µM*	x
Cn1c(Cl)nc2c1c(=O)n(Cc1cccc(Cl)c1)c(=O)n2C	x	x	x	x	7%	x
COc1ccc(OCC(=O)Nc2ccc(OC)c3ncccc23)cc1	x	x	x	x	14%	x
COc1ccccc1N1C(=N)S/C(=C\c2ccc(-c3ccccc3C(=O)O)o2)C1=O	0	1%	2%	-2%	-23%	-2%
Cc1cc(C)c2ccc(C(=O)O)cc2n1	x	x	x	x	0%	x
COc1ccc(C(=O)NC(=S)NNC(=O)c2ccc(NC(=O)C(C)C)cc2)cc1	0	1%	8%	-2%	45µM*	-1%
COc1ccc(C)cc1NC(=S)N1CC(C)OC(C)C1 (configuration not stated)	-48*	0%	-2%	3%	-5%	-2%
Clc1ccc(-c2csc(-c3nc(-c4ccc(Br)s4)cs3)n2)cc1	x	2%	x	x	-18%	x
Cc1cc(C)cc(COC(=O)c2cnc(C)cn2)c1	x	x	x	x	-16%	x
Oc1cc2c(cc1C(c1ccc(Br)cc1)N1CCCC1)OCO2 (configuration not stated)	2	0%	5%	-8%	11µM*	-5%
O=C(O)C1CC(=O)N(C2CC2)C1c1ccccc1 (configuration not stated)	x	x	x	x	8%	x
O=C(Nc1ccccc1)N1CCC(c2nn(-c3ccc(Cl)cc3)c(=O)[nH]2)CC1	x	x	x	x	32µM*	x
CCN(CC)c1ccc(/C=C/c2sc3ccccc3[n+]2CCCCI)cc1	x	32µM*	x	x	x	x
Cc1ccc(O)c(NC(=O)c2ccc(Br)c(S(=O)(=O)N3CCCCC3)c2)c1	x	40µM*	x	x	-28%	x
CC(=O)c1c(C)oc2ccc(NS(=O)(=O)c3ccc(O)c(C(=O)O)c3)cc12	0	2%	-4%	12%	16µM*	0%
Cc1nn(-c2ccccc2)c(C)c1CC(=O)N1CCN(S(=O)(=O)c2ccc(F)cc2F)CC1	x	x	x	x	8%	x
Brc1ccc2nc(-c3ccco3)c(Cc3ccccc3)n2c1	0	11%	x	x	14µM*	x

From PubChem
